Screening data from PubChem.
KB-3-1 tox: KB-3-1 parental cell cytotoxicity | Potency, µM (highest dose often 46.1 µM), actives largely listed as cytotoxic | 400,000 tested, 1.4% active | KB-3-1 viability, CellTiter-Glo ATP luminescence, 72 h | AID 1347075; note: nearly all actives have a fitted effect of over 60% in size
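Cytotoxicity in the drug-sensitive parental line KB-3-1 was scored as loss of CellTiter-Glo luminescence following 72 h incubation with compound. Values come from curve fitting of normalized concentration-response data.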
KCNH2 3.1 inh: KCNH2 3.1 (human) potassium channel inhibition | U2OS KCNH2 3.1, thallium flux FluxOr; stronger effect = lower value | activity change, % (tested at about 1.8 µM) | 340,000 tested, 0.95% active | AID 720553;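 active = maximum activity change below -70%; inconclusive = maximum activity change from -70% to -50%; inactive = maximum activity change above -50%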;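 note: thallium influx rate constant from kinetic fluorescence after stimulation buffer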
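Thallium flux read-out: FluxOr dye with Red40 quencher in HBSS/HEPES, 45 min at RT. Rate constants from kinetic reads were normalized to positive and negative DMSO controls. Cells: U2OS virally expressing the 3.1 isoform.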
SW480 rereplic: DNA re-replication induction in SW480 cells; Potency, µM (doses to about 46.1 µM), usual class: activators; 340,000 tested, 1.8% active; SW480 DNA re-replication, Hoechst DNA content imaging, 48 h; note: nearly all actives have a fitted effect of over 55% in size
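DNA re-replication was detected as more nuclei of elevated Hoechst intensity after 48 hr exposure to compound (23 nL pinned per well of 250 cells).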
KB-V1 cytotox: KB-V1 MDR subline cytotoxicity. KB-V1 MDR cells viability, CellTiter-Glo, 72 h. Potency, µM (top dose mostly 46.1 µM), usual class: cytotoxic. 400,000 tested, 3.4% active. AID 1347076; note: nearly all actives have a fitted effect of over 60% in size
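Following 72 h at 37 degrees C with compound, KB-V1 cell viability was read by CellTiter-Glo luminescence, medium being phenol-red-free DMEM plus 10% FBS; concentration-response parameters came from normalized, curve-fitted qHTS data.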
hERG WT inh: KCNH2 (human, wildtype) channel inhibition. U2OS, BacMam KCNH2, thallium flux FluxOr; stronger effect = lower value. activity change, % at 1.84 µM. 340,000 tested, 0.37% active. AID 720551;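 active = maximum activity change below -70%; inconclusive = maximum activity change between -70% and -50%; inactive = maximum activity change above -50%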
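U2OS cells were transduced with wild-type KCNH2 virus (2.03 x 10^8 / mL) for 4 h at room temperature, then cultured overnight at 37 C. Thallium flux was read with FluxOr dye. Rate constants were normalized to DMSO controls.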
MCF10A rereplic: induces DNA re-replication in MCF 10a normal breast cells. MCF 10A DNA re-replication, Hoechst nuclear intensity, 48 h. Potency, µM (series often up to 46.1 µM), usual class: activators. 350,000 tested, 2.9% active. AID 624296; note: nearly all actives have a fitted effect of over 50% in size
Hits are given with their value. Hits are enriched below; roughly 7.6% of the tested compounds scored in any of these assays. Unless noted, calls come from the whole dose curve; as a rule, active = well fitted curve in the direction sought with a large enough effect; inconclusive = small, poorly fitted or top-dose-only effect, or another doubt; inactive = no such curve, though single readings can be large; an effect the other way counts as inactive or inconclusive.

Screening O=C(NCc1ccco1)c1ccc2c(c1)N(Cc1ccc(Cl)cc1)C(=O)c1ccccc1S2=O (centres undefined) returned KB-3-1 tox inactive and KB-V1 cytotox inactive.
`O=C(Nc1ccc(F)cc1F)c1cc(-c2ccc3c(c2)OCO3)on1` gave KB-3-1 tox inactive, KCNH2 3.1 inh inactive, SW480 rereplic inactive, KB-V1 cytotox inconclusive, hERG WT inh inactive and MCF10A rereplic inactive.
COc1ccc(S(=O)(=O)Nc2cc3c(C(C)=O)c(C)oc3c3ccccc23)cc1 was read as KB-3-1 tox 2.06µM, KCNH2 3.1 inh inactive, SW480 rereplic 5.17µM, KB-V1 cytotox 2.06µM, hERG WT inh inactive and MCF10A rereplic inconclusive.
Cc1c(C(=O)Nc2cccnc2)oc2ccc(Br)cc12 was read as KB-3-1 tox 8.2µM, KCNH2 3.1 inh inactive, SW480 rereplic inconclusive, KB-V1 cytotox 3.26µM, hERG WT inh inactive and MCF10A rereplic inconclusive.
Screening CC(=O)Nc1ccc(C2CC(c3ccc(Cl)cc3)=NN2c2ccccc2)cc1 (centres undefined) returned KB-3-1 tox inactive, KCNH2 3.1 inh inactive, SW480 rereplic 1.46µM, KB-V1 cytotox inactive, hERG WT inh inactive and MCF10A rereplic inactive.
For COc1ccc(N(CC(=O)N2CCC(Cc3ccccc3)CC2)S(C)(=O)=O)cc1 the results were KB-3-1 tox inactive, KCNH2 3.1 inh inactive, SW480 rereplic 5.8µM, KB-V1 cytotox inconclusive, hERG WT inh inactive and MCF10A rereplic inconclusive.
For Cc1ccc2nc(N3C(=O)C(O)=C(C(=O)c4ccco4)C3c3cccs3)sc2c1 (centres undefined) the results were KB-3-1 tox inactive, KCNH2 3.1 inh inactive, SW480 rereplic inconclusive, KB-V1 cytotox 13µM, hERG WT inh inactive and MCF10A rereplic 21µM.
CCc1cccc2c(C(=S)N3CCCC3)c[nH]c12 was read as KB-3-1 tox inactive, KCNH2 3.1 inh inactive, SW480 rereplic inactive, KB-V1 cytotox inactive and MCF10A rereplic inactive.
COc1ccc(NC(=O)N2CCCc3ccccc32)cc1 was read as KB-3-1 tox inactive, KCNH2 3.1 inh inactive, SW480 rereplic inactive, KB-V1 cytotox inactive, hERG WT inh inactive and MCF10A rereplic inactive.
CCCc1c(-c2ccc(Cl)cc2)ncn1Cc1cccc(-c2ccccc2)c1 was read as KB-3-1 tox 16µM and KB-V1 cytotox inconclusive.
`Cc1ccc(S(=O)(=O)N2CCC(NC(=O)c3cccc(C)c3)CC2)cc1` gave KB-3-1 tox inactive, KCNH2 3.1 inh inactive, SW480 rereplic inactive, KB-V1 cytotox inactive, hERG WT inh inactive and MCF10A rereplic inactive.
C=CCN1C(=NC(=O)COc2ccc(Cl)cc2)SC2CS(=O)(=O)CC21 (centres undefined) was read as KB-3-1 tox inconclusive, KCNH2 3.1 inh inactive, SW480 rereplic inactive, KB-V1 cytotox inconclusive, hERG WT inh inactive and MCF10A rereplic inactive.
COC(=O)c1c(C)oc2ccc(NS(=O)(=O)c3cc(OC)ccc3OC)cc12 was read as KB-3-1 tox 25.9µM, KCNH2 3.1 inh inactive, SW480 rereplic inactive, KB-V1 cytotox 10.3µM, hERG WT inh inactive and MCF10A rereplic inconclusive.
Screening N#CCC(=O)Nc1ccc(C(=O)OC(C(=O)Nc2ccc([N+](=O)[O-])cc2Br)c2ccccc2)cc1 (centres undefined) returned KB-3-1 tox inactive, KCNH2 3.1 inh inactive, SW480 rereplic inactive, KB-V1 cytotox inactive, hERG WT inh inactive and MCF10A rereplic inactive.
For Nc1ncnc2c1[nH]c(=S)n2C1OC(CO)C(O)C1O (centres undefined) the results were KB-3-1 tox inactive and KB-V1 cytotox inactive.
`O=[N+]([O-])c1cccc(NC2=NCCC2)c1` gave KB-3-1 tox 13µM, KCNH2 3.1 inh inactive, SW480 rereplic inactive, KB-V1 cytotox inactive, hERG WT inh inactive and MCF10A rereplic inactive.
Screening COc1ccccc1NC(=O)C1=C(C)N(c2ccccc2)C(=S)NC1c1cccc(C(F)(F)F)c1 (centres undefined) returned KB-3-1 tox inconclusive, KCNH2 3.1 inh inactive, SW480 rereplic inactive, KB-V1 cytotox 8.2µM, hERG WT inh inactive and MCF10A rereplic inactive.
